In PubChem BioAssay one finds growth inhibition, inhibition and outcome data, which are given here for 21 compounds.

Structures are written as SMILES. Values without a mark were called inactive. For part of these data: Potency and affinity values are given separately. Activity calls are given as the source filed them. Unless noted, how the calls were made is not given here.

Test [1] can be described thus: antimalarial activity against Dd2 strain (AID 2302;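 active means growth inhibition above 50% at the single 2 µM test dose, taken to imply half-maximal potency below 2 µM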;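 further: 0% = DMSO untreated growth and 100% = chloroquine plus artemisinin killed control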). The following applies: P. falciparum Dd2 in RBCs, LDH growth readout, 72 h; at 2 µM; hits give high values.
Test [2] is described as follows: HepG2 cytotoxicity, primary screen, cytotoxicity control for P. falciparum antimalarial project, cell-based, ATP luminescence (AID 2303;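 active means inhibition above 50%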;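 further: 0% = DMSO wells and 100% = digitonin-killed cells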). As to conditions: HepG2 viability, 24-48 h, at 10 µM, hits give high values.
The target in test [3] is L-lactate dehydrogenase (Plasmodium falciparum (isolate CDC / Honduras)) (UniProt Q27743). Briefly: PfLDH activity inhibition – cell lysate, 3D7 strain, counter-screen for P. falciparum growth inhibition project (AID 2304).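 Further: 0% = vehicle and 100% = reference inhibitor.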 As to conditions: P. falciparum 3D7 crude extract, LDH APAD/NBT absorbance; at 2 µM; hits give high values. Background: The purpose of a counterscreen is to sort out artefacts and off-target activity.

A short description of test [4]: inhibition of 3D7 malaria parasite growth – strain 3D7 (AID 2306).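 Further: 0% = DMSO wells and 100% = chloroquine plus artemisinin control wells.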 As to conditions: P. falciparum 3D7 erythrocytic growth, LDH absorbance, 72 h; at 2 µM; hits give high values.
The target in test [5] is Calcium-dependent protein kinase 1 (Plasmodium falciparum (isolate 3D7)) (UniProt P62344). Briefly: PfCDPK1 kinase inhibitors, biochemical, TCAMS library (AID 1159585; cut-off not given, nearly all actives have IC50 up to about 0.98 µM;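 further: inhibitors leave more ATP so luminescence rises with inhibition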). The following applies: recombinant PfCDPK1, Kinase-Glo ATP depletion luminescence. (In general: Kinase-Glo measures the ATP left after a reaction by luminescence.)
In test [6] the target is Plasmodium falciparum protein kinase 6 (PK6, PF3D7_1337100) (UniProt Q8IDW1). Briefly: PfPK6 kinase inhibitors, biochemical, TCAMS library (AID 1159586). The following applies: recombinant PfPK6, Kinase-Glo ATP depletion luminescence.
The target in test [7] is Protein kinase 7 (PK7), Plasmodium falciparum 3D7 (PF3D7_0213400) (UniProt Q7YTF7). Briefly: inhibition of Plasmodium PK7 catalytic activity – biochemical, TCAMS antimalarial set, Kinase-Glo luminescence (AID 1159587). As to conditions: recombinant PfPK7, Kinase-Glo ATP depletion luminescence.
For test [8], the target named is Calcium-dependent protein kinase 4 (Plasmodium falciparum (isolate 3D7)) (UniProt Q8IBS5). The experiment in a line: PfCDPK4 kinase inhibitors, biochemical, TCAMS library (AID 1159588; cut-off not given, nearly all actives have IC50 up to about 0.91 µM). The following applies: recombinant PfCDPK4, Kinase-Glo ATP depletion luminescence.
Calcium-dependent protein kinase 4 (Plasmodium falciparum (isolate 3D7)), sequence (Q8IBS5 whole entry, looked up): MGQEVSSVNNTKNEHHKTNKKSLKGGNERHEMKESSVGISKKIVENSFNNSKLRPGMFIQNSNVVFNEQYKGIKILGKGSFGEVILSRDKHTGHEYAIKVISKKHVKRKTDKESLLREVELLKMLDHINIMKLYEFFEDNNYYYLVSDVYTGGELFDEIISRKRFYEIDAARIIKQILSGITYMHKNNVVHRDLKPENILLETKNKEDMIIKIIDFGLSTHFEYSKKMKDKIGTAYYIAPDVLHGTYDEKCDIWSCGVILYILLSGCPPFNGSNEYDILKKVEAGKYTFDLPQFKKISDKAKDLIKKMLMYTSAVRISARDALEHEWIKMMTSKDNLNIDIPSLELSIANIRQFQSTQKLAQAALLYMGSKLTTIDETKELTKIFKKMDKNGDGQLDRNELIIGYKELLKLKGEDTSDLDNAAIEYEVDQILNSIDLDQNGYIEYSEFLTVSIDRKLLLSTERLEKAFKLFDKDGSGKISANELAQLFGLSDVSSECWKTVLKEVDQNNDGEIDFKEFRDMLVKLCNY

Plasmodium falciparum protein kinase 6 (PK6, PF3D7_1337100), sequence (Q8IDW1 1-305): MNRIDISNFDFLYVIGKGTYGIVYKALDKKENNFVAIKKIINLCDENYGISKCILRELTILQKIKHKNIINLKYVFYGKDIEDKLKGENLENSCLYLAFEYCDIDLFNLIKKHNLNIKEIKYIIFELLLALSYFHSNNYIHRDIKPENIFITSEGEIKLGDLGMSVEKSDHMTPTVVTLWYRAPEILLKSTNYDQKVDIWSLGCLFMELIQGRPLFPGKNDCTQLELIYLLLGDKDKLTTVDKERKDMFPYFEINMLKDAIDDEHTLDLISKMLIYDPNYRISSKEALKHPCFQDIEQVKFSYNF
L-lactate dehydrogenase (Plasmodium falciparum (isolate CDC / Honduras)), sequence (Q27743 whole entry, looked up): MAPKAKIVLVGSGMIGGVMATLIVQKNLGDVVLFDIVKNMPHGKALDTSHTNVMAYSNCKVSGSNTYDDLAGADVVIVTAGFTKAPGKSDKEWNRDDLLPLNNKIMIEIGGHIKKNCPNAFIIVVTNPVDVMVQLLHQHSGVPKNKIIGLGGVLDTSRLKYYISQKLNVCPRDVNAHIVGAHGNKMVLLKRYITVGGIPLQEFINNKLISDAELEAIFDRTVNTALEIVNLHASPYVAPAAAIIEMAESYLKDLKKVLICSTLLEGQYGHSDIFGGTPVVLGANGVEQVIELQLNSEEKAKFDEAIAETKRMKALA
Calcium-dependent protein kinase 1 (Plasmodium falciparum (isolate 3D7)), sequence (P62344 whole entry, looked up): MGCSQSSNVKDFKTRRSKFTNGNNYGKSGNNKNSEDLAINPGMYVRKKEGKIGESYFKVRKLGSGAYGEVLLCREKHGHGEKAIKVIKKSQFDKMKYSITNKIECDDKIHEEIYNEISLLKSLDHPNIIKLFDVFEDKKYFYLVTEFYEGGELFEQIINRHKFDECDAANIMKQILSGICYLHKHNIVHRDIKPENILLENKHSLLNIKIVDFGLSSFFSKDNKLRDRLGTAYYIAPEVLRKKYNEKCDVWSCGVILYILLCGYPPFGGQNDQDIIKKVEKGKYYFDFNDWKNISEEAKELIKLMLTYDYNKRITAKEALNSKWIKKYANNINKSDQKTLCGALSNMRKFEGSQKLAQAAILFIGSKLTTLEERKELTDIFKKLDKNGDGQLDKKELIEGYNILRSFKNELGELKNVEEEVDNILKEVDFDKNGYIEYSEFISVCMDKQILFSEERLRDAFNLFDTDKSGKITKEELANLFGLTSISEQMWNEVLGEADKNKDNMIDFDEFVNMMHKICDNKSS
Protein kinase 7 (PK7), Plasmodium falciparum 3D7 (PF3D7_0213400), sequence (Q7YTF7 1-343): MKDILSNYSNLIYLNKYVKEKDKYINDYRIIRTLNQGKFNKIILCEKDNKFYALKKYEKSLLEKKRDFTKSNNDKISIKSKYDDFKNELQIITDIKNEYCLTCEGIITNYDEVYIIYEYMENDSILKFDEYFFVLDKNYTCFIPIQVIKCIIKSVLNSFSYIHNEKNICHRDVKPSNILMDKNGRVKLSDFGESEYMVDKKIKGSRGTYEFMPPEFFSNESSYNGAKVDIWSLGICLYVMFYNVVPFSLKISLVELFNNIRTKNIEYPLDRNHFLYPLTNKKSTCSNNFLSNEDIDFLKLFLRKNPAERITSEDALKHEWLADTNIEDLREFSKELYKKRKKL

A word on the inhibition: it is the drop in the measured response relative to a control, in per cent. With `NC(N)=NN=Cc1c2ccc(Cl)cc2c(Cl)c2ccc(Cl)cc12`, the results for the growth inhibition in test [1] and in test [4] were 90% (active) and 100% (active), respectively. The inhibition in test [2] was 28%; in test [3], 0%. Also, the result in test [5], in test [6], in test [7] and in test [8] was inactive.

For `CS(=O)(=O)c1cccc(-c2cnc(N)c3cc(-c4ccc(F)cc4)ccc23)c1`, the growth inhibition in test [1] is 33%; in test [4], 91% (active). Further, the figures for the inhibition in test [2] and in test [3] were 28% and 4%, respectively. Moreover, the result in test [5], in test [6], in test [7] and in test [8] was inactive.

As for `O=C(Cn1c(SCc2cccc(F)c2F)cc(=O)c2ccccc21)N(CCCn1ccnc1)Cc1ccc(-c2ccc(C(F)(F)F)cc2)cc1`, the growth inhibition in test [1] and in test [4] was 99% (active) throughout. Moreover, the figures for the inhibition in test [2] and in test [3] were 21% and -5%, respectively. Besides, the outcome in test [5], in test [6], in test [7] and in test [8] was inactive.

Regarding `O=c1cc(NCCCNCc2cc(Br)cs2)[nH]c2ccccc12`, the growth inhibition in test [1] is 5%; in test [4], 85% (active). In addition, the values for the inhibition in test [2] and in test [3] were 11% and -2%, respectively. Moreover, the result in test [5], in test [6], in test [7] and in test [8] was inactive.

Turning to `CCOc1ccc(/C=C/C(=O)Nc2cccc3c2CCN(C)C3)cc1`, the growth inhibition in test [1] is 3%; in test [4] it was 92% (active). Moreover, the values for the inhibition in test [2] and in test [3] were -2% and 0%, respectively. Besides, the result in test [5], in test [6], in test [7] and in test [8] was inactive.

As to `O=C(Nc1cccc(-c2nn3ccccc3c2-c2ccnc(Nc3ccccc3)n2)c1)c1c(F)cccc1F`, the growth inhibition in test [1] and in test [4] was 98% (active) throughout. Besides, the inhibition in test [2] is 69% (active); in test [3], -6%. The result in test [5], in test [6], in test [7] and in test [8] was inactive.

With `C=CCNc1cc(-c2ccccn2)nc(-c2ccccn2)n1`, the growth inhibition in test [1] is 79% (active); in test [4], 94% (active). Also, the figures for the inhibition in test [2] and in test [3] were 78% (active) and -2%, respectively. Further, the result in test [5], in test [6], in test [7] and in test [8] was inactive.

As for `COc1cc(CNCCCCCCNCc2cc(OC)c3ccccc3c2OC)c(OC)c2ccccc12`, the growth inhibition in test [1] was 40%; in test [4] it was 102% (active). For the same compound, the values for the inhibition in test [2] and in test [3] were 99% (active) and -2%, respectively. In addition, the outcome in test [5], in test [6], in test [7] and in test [8] was inactive.

As for `COc1ccc(-c2ccc(CNCc3ccsc3)cc2)cc1S(=O)(=O)NCCN1CCCC1`, the growth inhibition in test [1] is 30%; in test [4] it was 94% (active). The inhibition is 22% in test [2] and 3% in test [3]. Besides, the outcome in test [5], in test [6], in test [7] and in test [8] was inactive.

As to `Nc1ccnc2ccc(OCCCCCCc3ccccc3)cc12`, the growth inhibition in test [1] is 99% (active); in test [4] it was 100% (active). Besides, the inhibition in test [2] is 96% (active); in test [3], 1%. The outcome in test [5], in test [6], in test [7] and in test [8] was inactive.

For the compound `Cn1cc(C2CCN(CCCCNC(=O)c3ccc(C(=O)Nc4ccc(C#N)cc4)cc3)CC2)c2ccccc21`, the values for the growth inhibition in test [1] and in test [4] were 58% (active) and 100% (active), respectively. Further, the inhibition in test [2] was 16%; in test [3] it was -4%. Also, the outcome in test [5], in test [6], in test [7] and in test [8] was inactive.

Turning to `CC(C)(C)c1ccccc1OCCCON1C(N)=NC(N)=NC1(C)C`, the values for the growth inhibition in test [1] and in test [4] were 98% (active) and 95% (active), respectively. Besides, the inhibition is 63% (active) in test [2] and 5% in test [3]. Besides, the result in test [5], in test [6], in test [7] and in test [8] was inactive.

For `OCCN1CCN(Cc2ccc(-c3cccc(-c4nc5ccc(C(F)(F)F)cc5[nH]4)c3)cc2)CC1`, the growth inhibition is 83% (active) in test [1] and 99% (active) in test [4]. Also, the inhibition in test [2] is 29%; in test [3] it was 0%. The outcome in test [5], in test [6], in test [7] and in test [8] was inactive.

Regarding `N#Cc1ccc(-c2ccc(C(=O)NCC3CCN(CCN4CCC(c5ccc6c(c5OCC(N)=O)CCCC6)CC4)CC3)cc2)cc1`, the growth inhibition in test [1] and in test [4] was 99% (active) throughout. The inhibition in test [2] was 56% (active); in test [3] it was -7%. Further, the result in test [5], in test [6], in test [7] and in test [8] was inactive.

As for `COc1ccc(-n2nc(C(=O)NCCC3=CCCCC3)c3ccccc3c2=O)cc1`, the growth inhibition in test [1] is 59% (active); in test [4], 94% (active). The results for the inhibition in test [2] and in test [3] were 0% and -4%, respectively. Further, the result in test [5], in test [6], in test [7] and in test [8] was inactive.

Take `Cc1nc(-c2cccc(NCc3ccccc3)c2)[nH]c1C`: the growth inhibition was 48% in test [1] and 101% (active) in test [4]. In addition, the inhibition in test [2] was 16%; in test [3], 1%. The outcome in test [5], in test [6], in test [7] and in test [8] was inactive.

In the case of `Cc1ccc2[nH]c3c(NCCN(C)C)ncnc3c2c1`, the growth inhibition is 5% in test [1] and 99% (active) in test [4]. Besides, the values for the inhibition in test [2] and in test [3] were 9% and 0%, respectively. For the same compound, the result in test [5], in test [6], in test [7] and in test [8] was inactive.

As to `COc1cc(CNc2ncc(-c3ccsc3)c(-c3nccs3)n2)cc(OC)c1`, the growth inhibition in test [1] was 82% (active); in test [4] it was 86% (active). The inhibition in test [2] was 3%; in test [3] it was -3%. Moreover, the outcome in test [5], in test [6], in test [7] and in test [8] was inactive.

With `O=C(N[C@@H](CC1CCCCC1)C(=O)NCCN1CCCCC1)c1ccc(O)c(-c2ccc(Cl)c(Cl)c2)c1`, the growth inhibition in test [1] is 99% (active); in test [4] it was 97% (active). In addition, the inhibition was 14% in test [2] and -6% in test [3]. For the same compound, the outcome in test [5], in test [6], in test [7] and in test [8] was inactive.

For the compound `COc1ccc(CCNCCCCNCCc2ccc(OC)c3ccccc23)c2ccccc12`, the growth inhibition in test [1] is 33%; in test [4] it was 100% (active). The inhibition is 100% (active) in test [2] and -1% in test [3]. In addition, the result in test [5], in test [6], in test [7] and in test [8] was inactive.

Consider `O=C(NCCCN1CCC(N2CCCCC2)CC1)c1ccc2nc(N3CCCCC3)sc2c1`, for which the growth inhibition in test [1] is 20%; in test [4], 89% (active). For the same compound, the inhibition is 11% in test [2] and -1% in test [3]. The outcome in test [5], in test [6], in test [7] and in test [8] was inactive.
